40 molecules from PubChem BioAssay (EPA / NIEHS) can be followed below.

Calls of active or inactive are those of the source. The calls were made as follows: active = hit-call score of the fitted dose curve at least 0.9, where 1 is the maximum; inactive = score below 0.9.

This assay can be described thus: ATG_VDRE_CIS: Attagene CIS-FACTORIAL HepG2 Assay for human Vitamin D Receptor Element (VDRE) (AID 2282968). To be noted: HepG2 VDRE cis-reporter transcription, actives raise or lower the signal. The procedure:
ATG_CIS is a cell-based, multiplexed-readout assay that uses HepG2, a human liver cell line, with measurements taken at 24 hours after chemical dosing in a 24-well plate.ATG_VDRE_CIS is one of 52 assay component(s) measured or calculated from the ATG_CIS assay. It is designed to make measurements of mRNA induction, a form of inducible reporter, as detected with fluorescence intensity signals by Reverse transcription polymerase chain reaction (RT-PCR) and Capillary electrophoresis technology.Data from the assay component ATG_VDRE_CIS was analyzed into 1 assay endpoint. This assay endpoint, ATG_VDRE_CIS, was analyzed with bidirectional fitting relative to DMSO as the negative control and baseline of activity. Using a type of inducible reporter, measures of mRNA for gain or loss-of-signal activity can be used to understand the reporter gene at the transcription factor-level as they relate to the gene VDR. Furthermore, this assay endpoint can be referred to as a primary readout, because this assay has produced multiple assay endpoints where this one serves a reporter gene function. To generalize the intended target to other relatable targets, this assay endpoint is annotated to the nuclear receptor intended target family, where the subfamily is non-steroidal.
Human liver HepG2 cells are transiently transfected with multiple reporter transcription units (MRTUs) in 6-well plates using FuGene 6 reagent (Roche; 3 ml FuGene/1 mg DNA). The MRTU constructs are regulated by a cis-regulating element (promoter). […] A major difference between the CIS and TRANS system is that in CIS activities of endogenous TFs are measured, whereas the TRANS assay evaluates changes in activities of exogenous, chimeric NR-Gal4 proteins. […] At the end of 24 hour incubation, total RNA was isolated using TriZol reagent (Invitrogen). The isolated RNA is then reverse-transcribed using oligo(dT) primer and Mo-MLV reverse transcriptase (Invitrogen) with DNAse I (Ambion) treatment for 30 min. The one-tenth of the produced cDNA was amplified by PCR using Taq DNA polymerase (Invitrogen) and two reporter sequence-specific primers. The PCR products were fluorescently labeled by primer extension with 6-arboxyfluorescein (6-FAM) 5'-labeled reporter sequence-specific primer (2 min at 95 C, 20 s at 68 C and 10 min at 72 C) and these products were digested with 5U of HpaI (New England Biolabs) for 2h at 37 C. The fragments were purified using Qiaquick PCR columns (Qiagen), analyzed on an ABI 3130xL genetic analyzer (Applied Biosystems) with peak positions identified by using a set of X-rhodamine (ROX)-labeled MapMarker1000 molecular weight standards (BioVentures). The raw capillary electrophoresis data was processed using Attagraph software (Attagene).
Take `C=CCOC(=O)C(C)(C)OC(=O)c1cc(-n2c(=O)cc(C(F)(F)F)n(C)c2=O)ccc1Cl`: the call was inactive.

By AC50 is commonly meant the concentration giving half of the maximal activity seen. As for `Cc1cc(C)nc(Nc2ccccc2)n1`, the AC50 was 14.9 µM (active).

As for `COc1cc(Cl)c(OC)cc1Cl`, the molecule was called inactive.

In the case of `Nc1c(Cl)c(F)nc(OCC(=O)O)c1Cl`, the outcome was inactive.

As to `CC(C)C1(C)N=C(c2ncccc2C(=O)O)NC1=O` (stereo not given), the result was inactive.

Turning to `CC1(C)CON(Cc2ccccc2Cl)C1=O`, the AC50 was 13.2 µM (active).

Regarding `CCOc1nc(C(Cl)(Cl)Cl)ns1`, the molecule was called inactive.

With `CN/C(=N\[N+](=O)[O-])NCc1cnc(Cl)s1`, the outcome was inactive.

Regarding `CCSC(=O)N1CCCCCC1`, the molecule was called inactive.

Regarding `CC(C)N1C(=O)c2ccccc2NS1(=O)=O`, the AC50 was 14.9 µM (active).

For `COC(=O)NS(=O)(=O)c1ccc(N)cc1`, the outcome was inactive.

As for `COP(=S)(OC)SCn1nnc2ccccc2c1=O`, the AC50 is 10.3 µM (active).

Take `CCOP(=O)(OCC)Oc1nc(Cl)c(Cl)cc1Cl`: the AC50 was 39.2 µM (active).

For `Cn1c(-c2ccccc2)cc(-c2ccccc2)[n+]1C`, the result was inactive.

Take `COCc1cnc(C2=NC(C)(C(C)C)C(=O)N2)c(C(=O)O)c1` (stereo not given): the molecule was classed as inactive.

For `O=C1C2CC=CCC2C(=O)N1SC(Cl)(Cl)Cl` (stereo not given), the call was inactive.

Take `COc1ccc(-c2ccccc2)cc1NNC(=O)OC(C)C`: the AC50 was 7.63 µM (active).

In the case of `COC(=O)NC(=S)Nc1ccccc1NC(=S)NC(=O)OC`, the AC50 is 50 µM (active).

On to `CCCN(CC)CC1COC2(CCC(C(C)(C)C)CC2)O1` (stereo not given), for which the AC50 was 9.19 µM (active).

`CS(=O)(=O)c1cc(C(F)(F)F)ccc1C(=O)c1cnoc1C1CC1`: the result was inactive.

For `CCOP(=S)(OCC)Oc1nc(Cl)n(C(C)C)n1`, the AC50 was 5.61 µM (active).

`CC(C)N1C(=O)N(c2ccccc2)CSC1=NC(C)(C)C`: the result was inactive.

Consider `COP(=S)(OC)Oc1ccc([N+](=O)[O-])c(C)c1`, for which the AC50 is 34.1 µM (active).

For the molecule `O=C(O)c1c(Cl)ccc2cc(Cl)cnc12`, the call was inactive.

Take `CN=C=S`: the AC50 was 50 µM (active).

Regarding `CC(C)(C)C(=O)C(Oc1ccc(Cl)cc1)n1cncn1` (stereo not given), the AC50 was 34.4 µM (active).

For `O=c1n(Cl)c(=O)n(Cl)c(=O)n1Cl`, the result was inactive.

Take `CNC(=O)N(C)c1nnc(C(C)(C)C)s1`: the molecule was classed as inactive.

As to `CS(=O)(=O)c1ccc(C(=O)C2C(=O)CCCC2=O)c([N+](=O)[O-])c1`, the result was inactive.

Take `CC(C)Oc1cccc(NC(=O)c2ccccc2C(F)(F)F)c1`: the AC50 was 17.6 µM (active).

Take `CC(C)Nc1nc(Cl)nc(NC(C)C)n1`: the molecule was classed as inactive.

On to `OC(c1ccc(Cl)cc1)(c1ccc(Cl)cc1)C(Cl)(Cl)Cl`, for which the result was inactive.

`CCN(CC)c1nc(C)cc(OP(=S)(OC)OC)n1`: the AC50 was 25.4 µM (active).

`CCCC(=NOCC)C1=C(O)CC(CC(C)SCC)CC1=O` (stereo not given): the result was inactive.

For `CC1(C)C(C=C(Cl)Cl)C1C(=O)OC(C#N)c1cccc(Oc2ccccc2)c1` (stereo not given), the AC50 was 4.91 µM (active).

For the molecule `CSC(=O)c1c(C(F)F)nc(C(F)(F)F)c(C(=O)SC)c1CC(C)C`, the AC50 is 0.789 µM (active).

Turning to `COc1cc(OC)nc(NC(=O)NS(=O)(=O)c2ncccc2OCC(F)(F)F)n1`, the molecule was called inactive.

For the molecule `CC(C)=CC1C(C(=O)OCc2coc(Cc3ccccc3)c2)C1(C)C` (stereo not given), the AC50 was 14.5 µM (active).

Consider `COCC(=O)N(c1c(C)cccc1C)C(C)C(=O)OC` (stereo not given), for which the result was inactive.

In the case of `COP(=O)(OC)O/C(C)=C/C(=O)N(C)C`, the molecule was called inactive.
